# ChEMBL document CHEMBL1857833, “Screening and optimization of specific chemical series against human African Trypanosomiasis (HAT)”
# Several values for one entry are separate records, joined by “and”; a condition that tells them apart may be missing. Equal values may be shown once. The campaign covered roughly 4,400 compounds. About 390 (8.9%) showed an effect of 50% or more. The entries come from a sample that favours strong results as a whole.
# System: Trypanosoma brucei
# Assay: DNDI: Inhibition of Human African Trypanosomiasis, SBRI 427, in vitro at 2 ug.mL-1
# Assay type: functional
row,SMILES,% inhibition
1,Cc1ccc(-c2nc(CN(C)C(C)(C)C)co2)cc1,22%
2,COc1ccc(CNCc2coc(-c3ccc(F)cc3)n2)cc1OC,-5%
3,Cc1ccc(/C(=N/O)NCC(C)(C)C)c(Oc2cc(Cl)ccc2Cl)n1,100%
4,CCOc1ccccc1CN/C(=N\O)c1cccnc1Oc1ccc(C(C)C)cc1,99%
5,COC(CN(C)Cc1coc(-c2ccc(Br)cc2)n1)OC,4%
6,COc1ccc(Oc2ncccc2/C(=N/O)NCc2ccncc2)cc1,-2%
7,CN(Cc1coc(-c2ccccc2Cl)n1)CC1OCCO1,8%
8,CN(CCc1ccccc1)Cc1coc(-c2ccc(Cl)cc2Cl)n1,11%
9,CC(C)CN/C(=N\O)c1ccc(Oc2ccc3oc4ccccc4c3c2)nc1,11%
10,CCN(CC)CCN(CC)Cc1coc(-c2ccc(OC)cc2)n1,14%
11,COC(=O)C1CCN(/C(=N\O)c2ccc(C)nc2Oc2ccc3ccccc3c2)CC1,19%
12,CCCCN(Cc1coc(-c2ccccc2Cl)n1)c1ccccc1,10%
13,Cc1ccc(CN/C(=N\O)c2cccnc2Oc2c(F)cccc2F)o1,0%
14,COc1ccc(-c2nc(CN3CCN(C(=O)C4CCCO4)CC3)co2)cc1 (configuration not stated),9%
15,CCOc1ccccc1-c1nc(Cn2cc(C)nc2C)co1,7%
16,CCOc1ccc(-c2nc(CNC3CC(C)CC(C)(C)C3)co2)cc1 (configuration not stated),99%
17,Cc1cccc(Oc2nc(C)ccc2/C(=N/O)NCc2ccccc2)c1,6%
18,COc1ccc(-c2nc(CN3CCCCCC3)co2)cc1,18%
19,O/N=C(\NCC1CC1)c1cccnc1OCc1ccccc1,99%
20,CC1CCCCN1CCCNCc1coc(-c2ccccc2Br)n1 (configuration not stated),20%
21,Cc1ccc(CN/C(=N\O)c2cccnc2Oc2ccc3ccccc3c2)o1,19%
22,Brc1ccccc1-c1nc(CNCc2ccccc2)co1,11%
23,O/N=C(\NCc1ccccc1F)c1cccnc1Oc1ccc(F)cc1,51%

row,SMILES,% inhibition
1,CCOc1ccc(Oc2cc(/C(=N/O)NCc3ccccc3OC)ccn2)cc1,0%
2,CCOc1ccc(-c2nc(CN3CCN(C(=O)c4ccco4)CC3)co2)cc1,0%
3,CC(C)N/C(=N\O)c1cccnc1Oc1ccc(-n2cncn2)cc1,42%
4,COCCN(CCOC)Cc1coc(-c2ccc(C)cc2)n1,28%
5,COc1ccc(CN/C(=N\O)c2ccnc(Oc3ccc(C)c4c3CCC4)c2)cc1,21%
6,Cc1ccc(/C(=N/O)N2CC(C)CC(C)C2)c(Oc2ccc3oc4ccccc4c3c2)n1 (configuration not stated),11%
7,CC(C)c1nccn1Cc1coc(-c2ccc(C(F)(F)F)cc2)n1,-2%
8,O/N=C(\NCc1cccnc1)c1cccnc1Oc1ccc2ccccc2c1,-6%
9,COc1ccc(Oc2nc(C)ccc2/C(=N/O)NC2CCc3ccccc32)cc1 (configuration not stated),23%
10,CCN(CC)CCNCc1coc(-c2ccccc2Cl)n1,-11%
11,COc1ccc(Oc2ncccc2/C(=N/O)NCc2ccccc2F)cc1,70%
12,Brc1ccc(-c2nc(CN3CCCCCC3)co2)cc1,72%
13,CSc1ccc(Oc2nc(C)ccc2/C(=N/O)NC2CCC2)cc1,3%
14,CCOc1ccc(-c2nc(CN3CCc4cc(OC)c(OC)cc4C3C(C)C)co2)cc1 (configuration not stated),15%
15,CCOC(=O)N1CCN(Cc2coc(-c3ccccc3Cl)n2)CC1,8%
16,Cc1ccc(CN/C(=N\O)c2cccnc2Oc2cc(Cl)ccc2Cl)o1,100%
17,Cc1ccc(/C(=N/O)NC2CCCCC2)c(OCc2cccc(F)c2)n1,-9%
18,CCOc1cccc(-c2nc(CNc3ccccc3C)co2)c1,20%
19,COCCN(Cc1coc(-c2ccccc2C)n1)C(C)(C)C,2%
20,Fc1ccc(-c2nc(CN3CCN(c4cccc(Cl)c4)CC3)co2)cc1,-16%
21,Cc1ccc2cccc(Oc3ccc(/C(=N/O)Nc4ccc(C(C)C)cc4)cn3)c2n1,8%
22,O/N=C(/c1cccnc1Oc1ccc(F)cc1Cl)N1CCCCCC1,11%
23,Clc1ccc(-c2nc(Cn3ccnc3)co2)c(Cl)c1,5%

row,SMILES,% inhibition
1,COc1ccccc1Oc1ncccc1/C(=N/O)NC1CCCC1,99%
2,CCOc1ccccc1CNCc1coc(-c2ccc(OC)cc2)n1,-13%
3,CCC(NCc1coc(-c2ccc(C)cc2)n1)c1ccccc1 (configuration not stated),-6% and 4%
4,Cc1ccc(C)c(N2CCN(Cc3coc(-c4ccc(O)cc4)n3)CC2)c1,9%
5,CCC(CC)N/C(=N\O)c1ccc(C)nc1Oc1ccc(C)cc1,70%
6,Cc1cc(N)nn1Cc1coc(-c2ccc(OC(F)(F)F)cc2)n1,97%
7,Cc1ccc(/C(=N/O)N(C)Cc2cccnc2)c(Oc2cccnc2)n1,10%
8,CCCN(Cc1coc(-c2cccc(F)c2)n1)C(C)CC (configuration not stated),-4%
9,Cc1ccc(/C(N)=N/O)c(Oc2c(F)c(F)cc(F)c2F)n1,4%
10,CC(C)(C)CNCc1coc(-c2ccc(C(C)(C)C)cc2)n1,99%
11,O/N=C(\NCc1c(F)cccc1F)c1cccnc1Oc1c(F)c(F)cc(F)c1F,2%
12,COc1cccc(-c2nc(Cn3cnc(-c4ccccc4)c3)co2)c1,-15%
13,Cc1ccccc1-c1nc(CNC[C@@H]2CCCO2)co1,-1%
14,COCC(C)N/C(=N\O)c1ccc(Oc2cc(Cl)ccc2Cl)nc1 (configuration not stated),23%
15,Fc1cccc(-c2nc(CNCc3cccc4ccccc34)co2)c1,17%
16,Brc1ccc(-c2nc(CNCCN3CCOCC3)co2)cc1,-53%
17,C=CCN(CC=C)Cc1coc(-c2ccc(OC)cc2)n1,1%
18,CCOc1ccccc1-c1nc(CN2CCN(CC)CC2)co1,16%
19,Cc1ccc(/C(=N/O)NC2CCc3ccccc32)c(Oc2ccc(F)c(Cl)c2)n1 (configuration not stated),-22%
20,CC1CC(N/C(=N\O)c2cccnc2Oc2c(F)cccc2F)CC(C)(C)C1 (configuration not stated),98%
21,O/N=C(/c1cccnc1Oc1ccc(Cl)cc1)N1CCC2CCCCC2C1 (configuration not stated),-20%
22,N/C(=N\O)c1ccc(Oc2ccc(Cl)cc2)nc1,15%
23,CCOc1cccc(-c2nc(Cn3ccnc3CC)co2)c1,-10%

row,SMILES,% inhibition
1,CC1CCC(N/C(=N\O)c2ccc(Oc3ccc4ccccc4c3)nc2)CC1 (configuration not stated),-9%
2,CC(c1ccccc1)N(C)Cc1coc(-c2ccc(C(F)(F)F)cc2)n1 (configuration not stated),7% and -11%
3,O/N=C(\NCc1ccccc1)c1cccnc1Oc1ccc2c(c1)CCCC2,-4%
4,Cn1nc(C(C)(C)C)cc1NCc1coc(-c2cccc3ccccc23)n1,25%
5,CCc1ccc(Oc2ccc(/C(=N/O)Nc3ccccc3)cn2)cc1,17%
6,CC1CC(C)CN(/C(=N\O)c2ccnc(Oc3cccc(C(C)C)c3)c2)C1 (configuration not stated),58%
7,C=CCc1ccc(Oc2ncccc2/C(N)=N/O)c(OC)c1,18%
8,CC(C)(C)COc1ncccc1/C(=N/O)N1CCCC1,0%
9,CC(C)c1cccc(Oc2cc(/C(=N/O)NCc3ccncc3)ccn2)c1,10%
10,CCCCC(CC)CNCc1coc(-c2ccc(Br)cc2)n1 (configuration not stated),-12%
11,O/N=C(\NC1CCCC1)c1ccc(Oc2cccc3c2CCCC3)nc1,97%
12,O/N=C(\NCc1cc(F)ccc1F)c1cccnc1Oc1ccc(F)cc1,-3%
13,CCOc1ccc(-c2nc(CNC(CC)c3ccccc3)co2)cc1 (configuration not stated),1% and -14%
14,Clc1ccc(-c2nc(CN3CCN(c4ncccn4)CC3)co2)c(Cl)c1,58%
15,CCOc1ccccc1-c1nc(CN2CCC=N2)co1,-3%
16,O/N=C(\NCc1ccccc1)c1ccc(Oc2cc(Cl)ccc2Cl)nc1,31%
17,Cc1ccc(/C(=N/O)NCc2ccccc2)c(Oc2cccc(F)c2)n1,13%
18,c1ccc2c(-c3nc(CNCCN4CCCCC4)co3)cccc2c1,14%
19,C=CCc1ccc(Oc2cc(/C(=N/O)NCc3cccc(OC)c3)ccn2)c(OC)c1,35%
20,COc1ccc(-c2nc(CNCc3cccc(OC)c3)co2)cc1,-15%
21,O/N=C(/c1ccc(Oc2cccc3cccnc23)nc1)N1CCC2CCCCC2C1 (configuration not stated),58%
22,CCOc1ccccc1-c1nc(CN(C)C2CCN(C)CC2)co1,-1%
23,COCC(C)N/C(=N\O)c1cccnc1OCc1ccccc1F (configuration not stated),-13%

row,SMILES,% inhibition
1,Cc1cc(N/C(=N\O)c2ccc(C)nc2Oc2ccc3oc4ccccc4c3c2)on1,20%
2,CCCCC(CC)CNCc1coc(-c2ccc(C)cc2)n1 (configuration not stated),10%
3,CCOC(=O)C1CCCCN1Cc1coc(-c2ccc(O)cc2)n1 (configuration not stated),-1%
4,Clc1ccccc1-c1nc(CN2CCCc3ccccc32)co1,1%
5,Cc1ccc(/C(=N/O)NC2CC(C)CC(C)(C)C2)c(Oc2cc(Cl)ccc2Cl)n1 (configuration not stated),7%
6,O/N=C(\NCc1cccs1)c1cccnc1Oc1cccc(C(F)(F)F)c1,-12%
7,CCOc1ccc(-c2nc(CNc3ccnn3CC)co2)cc1,-10%
8,COC(=O)C1CCN(Cc2coc(-c3cccc(F)c3)n2)CC1,6%
9,CCOc1ccc(-c2nc(CNC3C[C@@H]4C[C@H]([C@H]3C)C4(C)C)co2)cc1 (some centres not stated),78%
10,C#CC(CC)(CC)NCc1coc(-c2cccs2)n1,-2%
11,COCC(C)N/C(=N\O)c1ccnc(Oc2cccc(F)c2)c1 (configuration not stated),8%
12,COC(=O)C1CCN(/C(=N\O)c2ccc(Oc3ccc(C)cc3C)nc2)CC1,11%
13,CC(C)CN(C)Cc1coc(-c2ccccc2Cl)n1,1%
14,Cc1ccc(/C(=N/O)n2nc(C)cc2C)c(Oc2ccc3ccccc3c2)n1,6%
15,O/N=C(/c1ccnc(Oc2ccc(F)c(Cl)c2)c1)N1CCSC1,-2%
16,CCN(Cc1coc(-c2ccccc2Cl)n1)c1cccc2ccccc12,-6%
17,Cc1cc(C)cc(CN/C(=N\O)c2ccc(C)nc2OCc2ccccn2)c1,80%
18,COc1ccc(Oc2cc(/C(=N/O)NCC(C)C)ccn2)cc1,93%
19,O/N=C(/c1cccnc1Oc1ccccc1Cl)N1CCN(c2ccc(F)cc2)CC1,3%
20,Cc1ccc(/C(=N/O)NCC2CCCO2)c(Oc2ccc(F)c(Cl)c2)n1 (configuration not stated),42%
